KCNQ2 pot = enhances the rat KCNQ2 potassium channel; O88943; CHO-K1 KCNQ2, FluxOR thallium flux fluorescence; hits give high values; B-score at 10 µM; 0.54% of 310,000 active;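 active = fluorescence ratio B-score at least 3 SD of library B-scores, with initial fluorescence B-score within 3 of them, cut at about 5.3 in these data; same plate scores as AID 2156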;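 also: B-score of peak minus minimum over baseline fluorescence ratio after K+ and Tl+ stimulus; positive B-score means potentiation of KCNQ2 with more thallium influx and brighter signal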
Target sequence (O88943 whole entry, looked up): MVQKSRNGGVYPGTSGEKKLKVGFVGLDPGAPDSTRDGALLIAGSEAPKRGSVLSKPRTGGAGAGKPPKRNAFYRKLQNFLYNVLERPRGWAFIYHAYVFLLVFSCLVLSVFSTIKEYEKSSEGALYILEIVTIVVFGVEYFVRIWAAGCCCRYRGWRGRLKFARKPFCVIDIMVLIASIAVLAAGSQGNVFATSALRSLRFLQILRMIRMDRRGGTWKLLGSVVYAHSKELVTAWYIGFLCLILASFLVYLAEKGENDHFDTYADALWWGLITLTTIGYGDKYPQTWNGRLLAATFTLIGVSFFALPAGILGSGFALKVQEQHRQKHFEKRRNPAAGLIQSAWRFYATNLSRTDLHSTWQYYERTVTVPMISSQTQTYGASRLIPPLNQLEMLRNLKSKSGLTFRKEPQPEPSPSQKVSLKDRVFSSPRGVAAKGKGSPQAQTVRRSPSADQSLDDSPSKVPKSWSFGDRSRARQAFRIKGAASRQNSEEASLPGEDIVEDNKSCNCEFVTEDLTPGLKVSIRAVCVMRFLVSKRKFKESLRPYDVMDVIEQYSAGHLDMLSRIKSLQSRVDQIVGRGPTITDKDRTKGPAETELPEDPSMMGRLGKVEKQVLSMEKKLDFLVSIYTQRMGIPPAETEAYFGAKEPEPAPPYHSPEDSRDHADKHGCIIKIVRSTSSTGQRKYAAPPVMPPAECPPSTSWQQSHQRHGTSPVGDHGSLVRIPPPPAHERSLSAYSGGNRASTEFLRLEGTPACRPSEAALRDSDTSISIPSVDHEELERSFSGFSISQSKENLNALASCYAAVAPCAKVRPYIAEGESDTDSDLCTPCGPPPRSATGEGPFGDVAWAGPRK
KCNQ2 inh = inhibitors of rat KCNQ2 potassium channel; O88943; CHO-K1 KCNQ2, FluxOR thallium flux, 20 min; hits give low values; B-score at 10 µM; 1.1% of 310,000 active; AID 2156;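 active = fluorescence ratio B-score at most minus 3 library SDs, with starting brightness B-score within 2 library SDs, cut at about -5.5 in these data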
Kir21 confirm = confirmation of mouse Kir2.1 potassium channel inhibitors | shares compounds with KCNQ2 pot | Kir2.1-expressing cells, FluxOR thallium flux fluorescence; hits give low values | Tl flux remaining, % of negative control (hits give low values), % at 10 µM | 41% of 2,300 active | AID 2032;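 active = Primary-screen hit whose thallium flux fell at least 3 control SD below untreated wells in both duplicates, with normal baseline fluorescence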;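 also: 0% = blank wells without stimulus and 100% = stimulated no-compound controls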
HEK293 Tl flux = parental HEK293 activity in Kir2.1 inhibitor counter-screen | FluxOR signal as % of negative control (100 = no effect), % at 10 µM | 19% of 2,300 active | shares compounds with KCNQ2 pot | parental HEK293 cells, FluxOR thallium flux fluorescence; 0% = unstimulated blank wells;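 active = dye signal at least 3 control SD above or below untreated wells in both duplicates, raw fluorescence within 3, either direction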;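 also: percent is based on the flux ratio of peak minus minimum fluorescence over baseline F0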
CHO-K1 ctr = parental CHO-K1 activity in KCNQ2 potentiator counter-screen; activity increase over 3SD of controls, % at 10 µM; parental CHO-K1 cells, FluxOR thallium flux fluorescence; zero = vehicle mean+3SD, 100% = vehicle-minus-blank window; 43% of 1,200 active; shares compounds with KCNQ2 pot;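 active = signal rise of at least 3 SD above the untreated control mean, in both duplicate wells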;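 also: counter screen of KCNQ2 potentiator hits so any rise reflects channel-independent effects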
KCNQ1 sel pot = tests whether KCNQ2 potentiators also act on human KCNQ1. CHO KCNQ1 stable, FluxOR thallium flux fluorescence; beyond 3SD, as % of vehicle-control signal. 28% of 1,200 active. activation over 3SD threshold, % at 10 µM. shares compounds with KCNQ2 pot;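 active = fluorescence ratio rise of at least 3 SD of vehicle wells above their mean, in both replicate wells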;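 also: 0% = vehicle mean plus 3 SD and 100% = vehicle minus unstimulated blank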
KCNQ2 pot confirm = confirmation of rat KCNQ2 potassium channel potentiators; shares compounds with KCNQ2 pot; CHO-KCNQ2 cells, FluxOR thallium flux fluorescence; 68% of 1,200 active; AID 2287; potentiation, less the hit threshold, % at 10 µM;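 active = fluorescence ratio rising 3 SD or more over the vehicle control mean in both replicates, plus primary screen hit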;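 also: peak minus minimum thallium fluorescence divided by baseline after K/Tl stimulus; 0% = vehicle mean plus 3 SD and 100% = vehicle minus unstimulated blank difference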
Kir21 spec = mouse Kir2.1 off-target activity of KCNQ2 potentiators; HEK293 Kir2.1, FluxOR thallium flux fluorescence; 2% of 1,200 active; shares compounds with KCNQ2 pot; AID 2345; activity over 3SD threshold, % at 10 µM;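 active = fluorescence ratio rise of at least 3 SD above the vehicle-control mean, seen in both replicates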;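 also: 0% = vehicle mean plus 3 SD and 100% = vehicle minus no-stimulus blank window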
KCNQ2 W236L pot = KCNQ2 potentiators acting on retigabine-insensitive rat KCNQ2 W236L mutant | shares compounds with KCNQ2 pot | CHO KCNQ2-W236L, automated patch clamp current | current increase over 3SD of negative controls (%), hits give high values, % at 25 µM | 10% of 940 active;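 active = current increase at least 3 SD of the untreated controls above them in both duplicate recordings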
* hit, by the source's call; i = inactive; . = not tested or not shown. In the library only some 1.6% were active in any assay of this set; here they are far more common.

SMILES | KCNQ2 pot | KCNQ2 inh | Kir21 confirm | HEK293 Tl flux | others
O=C(Cc1cccc2ccccc12)NCCc1ccccc1 | 0.09 | i | . | .
Cc1nc(C/C(=N\N)c2ccc(O)cc2O)cs1 | . | i | . | .
NCCCCCc1nnc(SCC(=O)c2ccc(Cl)cc2)o1 | . | i | . | .
COc1ccc(-c2[nH]ncc2CNC(C)c2ccccc2Cl)cc1F (configuration not stated) | 3.04 | i | 60.0%* | i
S=c1[nH]nc(-c2ccco2)n1/N=C/C(Cl)=C/c1ccccc1 | 7.22* | i | i | 129.0%* | CHO-K1 ctr=-20.8;KCNQ1 sel pot=-16.2;KCNQ2 pot confirm=-3.2;Kir21 spec=-36.3;KCNQ2 W236L pot=i
NC(=O)C1=C[C@@H](c2ccc(Br)cc2)C[C@@H](OCc2ccc(CO)cc2)O1 | . | i | . | .
CCN(CC)CC(=O)Nc1sc(C)cc1C(=O)c1ccccc1 | . | i | . | .
Cc1ccc(C(C2=C(O)CC(C)(C)CC2=O)C2C(=O)CC(C)(C)CC2=O)o1 (configuration not stated) | 8.67* | i | . | . | CHO-K1 ctr=-16.7;KCNQ1 sel pot=53.9*;KCNQ2 pot confirm=1.5*;Kir21 spec=-57.6;KCNQ2 W236L pot=45.6%*
COCC(C)NC(C(=O)Nc1cccc(C(C)=O)c1)c1ccccc1 (configuration not stated) | 0.75 | i | . | .
COC(=O)c1cn(NC(=O)CC2CCCCC2)c(=O)c2ccccc12 | 13.9* | i | i | i | CHO-K1 ctr=-10.0;KCNQ1 sel pot=-15.1;KCNQ2 pot confirm=74.6*;Kir21 spec=-30.6;KCNQ2 W236L pot=i
CC1=NN(c2ccccc2)C(=O)C1(C)[N+](=O)[O-] (configuration not stated) | . | i | . | .
C(=C\c1ccccc1)/CSc1nnc(-c2ccccn2)n1Cc1ccco1 | -5.78 | -5.78* | 59.5%* | i
O=C(C1CCN(C2CCN(CC3CC=CCC3)CC2)CC1)N1CCOCC1 (configuration not stated) | . | i | . | .
CCOC(=O)c1sc(NC(=O)CSc2nc3c(c(=O)n2-c2ccc(C)cc2)SCC3)c(C(=O)OCC)c1C | . | i | . | .
O=C(O)CCC(=O)NCCc1cccc(Cl)c1 | . | i | . | .
CCC(C(=O)OC(C)C(=O)Nc1ccc(Cl)cn1)c1ccccc1 (configuration not stated) | . | i | 57.5%* | 68.5%*
CCOC(=O)c1nn(-c2ccc(Cl)cc2)c2nnc(Cc3ccccc3)c(=O)n12 | . | i | . | .
Cc1cccc(OCC(=O)Nc2ccc3c(c2)nc(CCN2CCN(c4ccccn4)CC2)n3C)c1 | 0.42 | i | . | .
COc1ccc(CNC(=O)Nc2cccs2)cc1OC | 1.92 | i | . | .
CCc1ccc(C2C(C#N)=C(N)C(C#N)(C#N)C3=CCC(C(C)(C)C)CC32)cc1 (configuration not stated) | 0.99 | i | i | i
CCc1ccc(CNC(=O)C2CCN(S(=O)(=O)N3CCC(C)CC3)CC2)cc1 | 6.89* | i | i | i | CHO-K1 ctr=-13.7;KCNQ1 sel pot=-6.7;KCNQ2 pot confirm=-7.5;Kir21 spec=-27.8
O=C(CCCCn1c(=O)[nH]c2ccsc2c1=O)NCCc1ccccc1 | 1.17 | i | . | .
COc1cc(/C=C/c2ccc3cccc(O)c3n2)c(Br)cc1O | 6.37* | i | i | 71.0%* | CHO-K1 ctr=5.7*;KCNQ1 sel pot=-12.1;KCNQ2 pot confirm=-19.3;Kir21 spec=-39.9
O=C(Nc1sc2c(c1C(=O)O)CCCC2)c1ccc(Cl)cc1 | 7.88* | i | i | i | CHO-K1 ctr=-10.1;KCNQ1 sel pot=-21.2;KCNQ2 pot confirm=-5.1;Kir21 spec=-29.9
CCN(CC)C1CCN(C(=O)CCn2nnnc2CN2CCOCC2)C1 (configuration not stated) | . | i | . | .
SMILES | KCNQ2 pot | KCNQ2 inh | Kir21 confirm | HEK293 Tl flux | others
COC(=O)C(CC(=O)c1ccc(Br)cc1)n1nc(C)cc1C (configuration not stated) | 0.49 | i | . | .
CC1CCCCN1C(=O)Nc1ccccc1Cl (configuration not stated) | . | i | . | .
CCOc1ccc(Cl)cc1CNCCCSc1nc(C)cc(C)n1 | 0.03 | i | 51.5%* | i
CC(=O)c1ccc(NC(=S)NCc2ccc(Cl)cc2Cl)cc1 | . | i | . | .
O[C@@H](c1cc(C(F)(F)F)nc2c(C(F)(F)F)cccc12)[C@H]1CCCCN1 | 0.92 | i | . | .
COC(=O)c1sc(NC(=O)C2c3ccccc3Oc3ccccc32)c(C(=O)OC)c1C | . | i | . | .
CN(C)CCCN(C(=O)c1ccc2c(c1)OCCO2)c1nc2ccc(Cl)cc2s1 | . | i | 54.0%* | i
CCCc1cc(-c2n[nH]c(=S)n2CC)cs1 | 0.01 | i | . | .
CC1=NN(C(=O)c2nn(C)cc2Br)C(O)(C(F)(F)F)C1 (configuration not stated) | . | i | . | .
CCCCN=C1NC(=O)C(CC(=O)NCCc2ccc(OC)cc2)S1 (configuration not stated) | 0.02 | i | . | .
CCN(CC)CCOc1ccc(Br)cc1 | . | i | . | .
COc1ccc(CNC(=O)CN2C(=O)CC(c3ccccc3)=Nc3ccccc32)cc1 | . | i | . | .
CCCCCNC(=O)c1ccc2c(=O)n(CC3CCCO3)c(=O)[nH]c2c1 (configuration not stated) | 6.09* | i | i | i | CHO-K1 ctr=-9.8;KCNQ1 sel pot=-28.3;KCNQ2 pot confirm=-12.4;Kir21 spec=-41.1
Cc1nc(OCC(=O)c2ccc(Cl)cc2)c(C#N)c2c1COC(C)(C)C2 | 0.81 | i | . | .
C=CCOc1c(Br)cc(CNc2ccc(NC(=O)CCC)cc2)cc1OCC | 18* | i | i | i | CHO-K1 ctr=-12.8;KCNQ1 sel pot=80.4*;KCNQ2 pot confirm=31.7*;Kir21 spec=-32.7;KCNQ2 W236L pot=i
CC/C(=N/NC(=O)c1ccc2c(c1)OCO2)c1ccccc1O | 7.86* | i | i | i | CHO-K1 ctr=-11.6;KCNQ1 sel pot=-20.0;KCNQ2 pot confirm=16.4*;Kir21 spec=-31.1;KCNQ2 W236L pot=i
CC(CNC(=O)C(=O)NC(C)CCc1ccccc1)Cc1ccccc1 (configuration not stated) | . | i | . | .
CCCN(CCC)S(=O)(=O)c1ccc(Cl)c(OC)c1 | . | i | 55.0%* | i
CC(Sc1ccc(Cl)cc1)C(=O)NCc1ccc2c(c1)OCO2 (configuration not stated) | 7.66* | i | i | i | CHO-K1 ctr=81.4*;KCNQ1 sel pot=13.9*;KCNQ2 pot confirm=3.7*;Kir21 spec=-64.2;KCNQ2 W236L pot=i
O=C1c2ccccc2C(O)N1Cc1ccco1 (configuration not stated) | 2.19 | i | . | .
CC(=O)c1ccc(NC(=O)CCNC(=O)c2ccccc2Cl)cc1 | 1.11 | i | . | .
COCCN1CCN(Cc2nc(Cc3ccc(OC)c(OC)c3)no2)CC1 | 1.32 | i | . | .
CC(NC(=O)C1CCN(S(=O)(=O)c2ccc(Br)s2)CC1)c1ccccc1 (configuration not stated) | 6.85* | i | i | i | CHO-K1 ctr=5.4*;KCNQ1 sel pot=-18.8;KCNQ2 pot confirm=14.1*;Kir21 spec=-25.1;KCNQ2 W236L pot=i
O=C1NC(c2ccccc2)=C(c2nc3ccccc3s2)C(c2ccc(O)cc2)N1 (configuration not stated) | 15* | i | i | i | CHO-K1 ctr=-20.4;KCNQ1 sel pot=-0.7;KCNQ2 pot confirm=10.9*;Kir21 spec=-32.9;KCNQ2 W236L pot=i
Cc1nc(SCC2(C)CC2(Cl)Cl)n[nH]1 (configuration not stated) | . | i | . | .
CC(=O)CN1Cc2ccccc2/C1=N\C(=O)Nc1ccccc1 | 1.03 | i | . | .
c1ccc(CC2CCN(C(c3cccs3)c3nnnn3C3CCCC3)CC2)cc1 (configuration not stated) | . | i | . | .
Cc1csc(Nc2nc(N)c(C(=O)Nc3ccccc3)o2)n1 | . | i | . | .
